This passage reports inhibition results from ChEMBL document CHEMBL1961873, “Compounds: GSK PKIS; Assays: Nanosyn kinase panel” (2012).

Where “and” joins values, the source holds several entries; their conditions need not be identical. Equal values may be shown once.

The target of test [1] is CDK3/Cyclin E (Homo sapiens) (UniProt P24864+Q00526). The conditions noted are these: at 1 µM.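 Also: each figure is a mean percent inhibition of the CDK3/cyclin E complex.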
Test [2] deals with Cyclin-dependent kinase 4 (Homo sapiens) (UniProt P11802). Particulars: at 0.1 µM.
Test [3] has the same target. Particulars: at 1 µM.
In test [4] the target is Cyclin-dependent kinase 5 (Homo sapiens) (UniProt Q00535). Particulars: at 0.1 µM.
For test [5] the target is unchanged. The conditions noted are these: at 1 µM.
Test [6] concerns the target Cyclin-dependent kinase 6 (Homo sapiens) (UniProt Q00534). The conditions noted are these: at 0.1 µM.
For test [7] the target is unchanged. Particulars: at 1 µM.
Test [8] deals with Dual specificity protein kinase CLK2 (Homo sapiens) (UniProt P49760). The conditions noted are these: at 0.1 µM.
Test [9] shares this target. Particulars: at 1 µM.
Test [10] concerns the target Dual specificity protein kinase CLK3 (Homo sapiens) (UniProt P49761). Particulars: at 0.1 µM.

Chain of Cyclin-dependent kinase 5 (Homo sapiens) (Q00535 whole entry, looked up): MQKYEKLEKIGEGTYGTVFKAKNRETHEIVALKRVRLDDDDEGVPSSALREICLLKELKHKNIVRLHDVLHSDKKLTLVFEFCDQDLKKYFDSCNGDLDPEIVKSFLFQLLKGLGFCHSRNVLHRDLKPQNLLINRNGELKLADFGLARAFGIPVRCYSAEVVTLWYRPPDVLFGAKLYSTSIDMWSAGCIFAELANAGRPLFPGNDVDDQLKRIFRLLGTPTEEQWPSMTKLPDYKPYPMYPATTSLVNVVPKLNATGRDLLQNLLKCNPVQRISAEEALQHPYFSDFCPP
Chain of CDK3/Cyclin E (Homo sapiens) (P24864 whole entry, looked up): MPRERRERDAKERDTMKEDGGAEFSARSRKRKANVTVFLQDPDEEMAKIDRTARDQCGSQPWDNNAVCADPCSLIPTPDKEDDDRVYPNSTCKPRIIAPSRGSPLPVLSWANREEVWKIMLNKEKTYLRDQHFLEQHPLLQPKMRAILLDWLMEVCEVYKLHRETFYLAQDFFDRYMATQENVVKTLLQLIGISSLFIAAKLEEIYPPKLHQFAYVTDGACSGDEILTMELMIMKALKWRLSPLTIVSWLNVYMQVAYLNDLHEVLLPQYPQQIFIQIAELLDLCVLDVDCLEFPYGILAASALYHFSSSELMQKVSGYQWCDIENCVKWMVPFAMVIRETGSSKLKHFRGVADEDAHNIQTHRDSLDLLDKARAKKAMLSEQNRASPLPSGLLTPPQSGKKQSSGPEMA
Chain of CDK3/Cyclin E (Homo sapiens) (Q00526 whole entry, looked up): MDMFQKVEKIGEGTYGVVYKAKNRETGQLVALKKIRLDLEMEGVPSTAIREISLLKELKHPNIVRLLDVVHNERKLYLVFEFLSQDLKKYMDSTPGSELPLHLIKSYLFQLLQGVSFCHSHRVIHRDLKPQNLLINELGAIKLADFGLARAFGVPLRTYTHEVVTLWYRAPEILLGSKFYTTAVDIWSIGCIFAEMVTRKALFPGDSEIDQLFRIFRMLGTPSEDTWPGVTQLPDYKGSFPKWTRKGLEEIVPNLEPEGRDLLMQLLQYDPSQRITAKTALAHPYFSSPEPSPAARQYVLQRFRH
Chain of Cyclin-dependent kinase 6 (Homo sapiens) (Q00534 whole entry): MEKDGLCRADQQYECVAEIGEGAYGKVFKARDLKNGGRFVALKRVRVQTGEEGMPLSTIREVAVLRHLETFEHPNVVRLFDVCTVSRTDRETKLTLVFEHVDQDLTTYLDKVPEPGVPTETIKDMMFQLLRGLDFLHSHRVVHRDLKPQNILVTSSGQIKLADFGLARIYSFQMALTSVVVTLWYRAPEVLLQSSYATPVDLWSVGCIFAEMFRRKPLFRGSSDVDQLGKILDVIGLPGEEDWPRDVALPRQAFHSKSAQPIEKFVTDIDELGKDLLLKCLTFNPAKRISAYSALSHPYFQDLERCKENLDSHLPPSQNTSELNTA
Chain of Dual specificity protein kinase CLK2 (Homo sapiens) (P49760 whole entry, looked up): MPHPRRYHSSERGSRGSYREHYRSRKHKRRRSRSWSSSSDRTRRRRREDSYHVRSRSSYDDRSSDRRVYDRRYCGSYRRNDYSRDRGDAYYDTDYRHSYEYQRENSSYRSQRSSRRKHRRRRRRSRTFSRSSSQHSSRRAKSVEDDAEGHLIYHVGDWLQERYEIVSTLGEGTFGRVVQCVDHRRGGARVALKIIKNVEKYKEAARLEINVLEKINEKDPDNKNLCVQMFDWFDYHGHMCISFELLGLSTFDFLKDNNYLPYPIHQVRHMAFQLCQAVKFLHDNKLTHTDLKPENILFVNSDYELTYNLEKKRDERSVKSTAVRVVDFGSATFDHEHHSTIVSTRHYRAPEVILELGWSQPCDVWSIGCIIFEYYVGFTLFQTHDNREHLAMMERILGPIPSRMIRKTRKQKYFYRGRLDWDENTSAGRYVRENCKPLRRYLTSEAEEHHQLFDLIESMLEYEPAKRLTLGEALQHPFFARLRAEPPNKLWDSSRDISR
Chain of Dual specificity protein kinase CLK3 (Homo sapiens) (P49761 whole entry, looked up): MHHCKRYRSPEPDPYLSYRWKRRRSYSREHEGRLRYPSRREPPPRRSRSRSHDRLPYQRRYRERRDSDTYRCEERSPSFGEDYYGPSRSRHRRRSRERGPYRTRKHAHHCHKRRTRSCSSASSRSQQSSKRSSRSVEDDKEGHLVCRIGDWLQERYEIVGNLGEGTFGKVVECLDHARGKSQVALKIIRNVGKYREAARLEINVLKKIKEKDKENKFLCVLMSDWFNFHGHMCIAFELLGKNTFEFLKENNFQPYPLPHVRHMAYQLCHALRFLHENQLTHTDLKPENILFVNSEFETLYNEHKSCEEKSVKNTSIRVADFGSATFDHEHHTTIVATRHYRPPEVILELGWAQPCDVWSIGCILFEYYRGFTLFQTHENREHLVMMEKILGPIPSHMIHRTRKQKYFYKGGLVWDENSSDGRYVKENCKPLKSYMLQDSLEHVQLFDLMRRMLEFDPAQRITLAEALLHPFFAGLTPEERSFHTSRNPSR
Chain of Cyclin-dependent kinase 4 (Homo sapiens) (P11802 whole entry): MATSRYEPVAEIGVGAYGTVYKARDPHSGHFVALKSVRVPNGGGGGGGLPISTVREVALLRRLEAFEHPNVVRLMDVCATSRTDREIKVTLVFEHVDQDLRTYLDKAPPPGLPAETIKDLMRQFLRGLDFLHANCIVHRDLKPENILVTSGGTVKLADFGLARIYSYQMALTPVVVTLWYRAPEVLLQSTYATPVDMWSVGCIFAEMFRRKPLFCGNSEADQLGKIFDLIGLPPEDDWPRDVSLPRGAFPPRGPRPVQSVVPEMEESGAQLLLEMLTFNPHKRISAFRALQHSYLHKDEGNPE

As usually defined, the inhibition is the change of the read-out against control, counted positive when it falls. On to `CC(C)c1ccc(-c2cc(-c3c[nH]nc3-c3ccccn3)ccn2)cc1`, for which the inhibition was -1.28% in test [1]; 1.25% in test [2]; 1.46% in [3]; 0.18% in test [4]; 0.36% in [5]; -1.5% in test [6]. Further, the inhibition in test [7] is 1.16%; in test [8], 0.9%; in [9], -0.14%; in [10], 0.15%.

For `Nc1nccc(-c2c(-c3ccc(F)cc3)ncn2C2CCNCC2)n1`, the inhibition in test [1] was -1.14% and -1.16%; in [2], 0.24% and -0.14%; in test [3], 0.89% and 0.97%; in test [4], 0.29% and 0.63%; in test [5] it was 1.43% and 1.29%; in test [6], -5.67% and 1.15%. For the same molecule, the inhibition in test [7] was -4.19% and 1.96%; in test [8], 2.07% and 0.24%; in [9], 11.9% and 2.02%; in test [10], -0.13% and 1.41%.

`Nc1nonc1-c1nc2cnccc2n1C1CC1`: the inhibition is 4.03% and 3.32% in test [1]; 1.99% and -2.13% in test [2]; 2.95% and -0.61% in test [3]; 3.26% and -1.62% in test [4]; 16.6% and 12.1% in test [5]; 0.11% and -4.39% in test [6]. For the same molecule, the inhibition was 1.22% and -0.23% in test [7]; 0.67% and 3.19% in test [8]; 17% and 19% in [9]; 1.8% and -2.05% in test [10].

Consider `Cc1c2ccc(N(C)c3ccnc(Nc4cccc(S(N)(=O)=O)c4)n3)cc2nn1C`, for which the inhibition in test [1] was 2.13%; in test [2], -3.55%; in [3], 9.57%; in test [4] it was -1.58%; in test [5], 0.35%; in test [6], -1.51%. Besides, the inhibition in test [7] is 15.3%; in test [8], 1.61%; in test [9], 0.97%; in test [10], -1.14%.

Consider `NC(=O)c1ccc2c(-c3ccnc(NCCCO)n3)c(-c3ccc(F)cc3)nn2c1`, for which the inhibition in test [1] was -1.28%; in test [2] it was 3.3%; in test [3], 4.76%; in test [4], 0.91%; in test [5] it was 0.98%; in test [6] it was -6.31%. The inhibition in test [7] was found to be 1.97%; in [8] it was 2.88%; in test [9] it was 2.32%; in test [10], 0.97%.

`CS(=O)(=O)Nc1ccc(-c2ccc3c(NC(=O)C4CC4)n[nH]c3c2)cc1`: the inhibition in [1] was found to be 6.25%; in [2], 2.19%; in [3], 6.78%; in test [4] it was 0.45%; in [5] it was 1.18%; in test [6], 7.5%. Further, the inhibition was found to be 36.3% in test [7], 0.87% in [8], 3.05% in test [9] and 1.51% in test [10].

As for `COc1cccc(Nc2nccc(-c3cnn4ncccc34)n2)c1`, the inhibition was found to be 91.4% in [1]; 56.5% in test [2]; 76.9% in test [3]; 59.3% in test [4]; 78% in [5]; 49.5% in test [6]. For the same molecule, the inhibition in [7] is 80.5%; in test [8], 93.9%; in test [9] it was 98.2%; in [10], 23.2%.

With `COc1cc(N2CCN(C(C)C)CC2)ccc1Nc1nc(Nc2cccc(F)c2C(=O)O)c2cc[nH]c2n1`, the inhibition was -1.26% in test [1]; 2.63% in test [2]; 2.75% in test [3]; 1.71% in [4]; 2.09% in test [5]; 5.01% in test [6]. Also, the inhibition in test [7] was found to be 4.74%; in [8], 5.61%; in test [9], 41%; in [10], 3.73%.

Regarding `Cc1ccc(-c2cc3c(NC(=O)C4CC4)ncnc3o2)cc1`, the inhibition in test [1] is -0.64%; in [2], 3.36%; in test [3] it was 4.97%; in test [4], 1.87%; in test [5] it was 3.17%; in test [6], 1.55%. For the same molecule, the inhibition is 3.23% in test [7], -0.87% in [8], 6.08% in [9] and 2.11% in test [10].

Consider `COc1cc(N2CCN(C(C)C)CC2)ccc1Nc1nc(Nc2cccc3ncccc23)c2cc[nH]c2n1`, for which the inhibition in test [1] was -2.06%; in [2], -0.07%; in test [3], 1.11%; in test [4] it was 1.69%; in [5] it was 4.66%; in [6], 1.04%. In addition, the inhibition was 8.48% in test [7], 4.18% in test [8], 20.7% in test [9] and -0.15% in [10].

Take `CS(=O)(=O)CCNCc1ccoc1-c1ccc2ncnc(Nc3ccc(OCc4ccccc4)cc3)c2c1`: the inhibition was -1.1% in test [1]; 0.34% in test [2]; 2.91% in [3]; 0.75% in test [4]; 1.14% in test [5]; -0.43% in [6]. For the same molecule, the inhibition in test [7] is 5.44%; in test [8], 0.36%; in test [9], -2.93%; in [10], -0.17%.

Regarding `COc1cc(Nc2ncc(-c3ccccc3)o2)cc(OC)c1`, the inhibition in [1] was 6.13%; in test [2], 3.96%; in test [3], 14.9%; in test [4], -0.03%; in [5] it was 6.57%; in test [6] it was 4.07%. In addition, the inhibition in test [7] came out at 29.8%; in [8], 2.97%; in test [9] it was 2.12%; in [10] it was 0.59%.

Turning to `OCCCNc1nccc(-c2c(-c3ccc(F)cc3)nn3cc(C(F)(F)F)ccc23)n1`, the inhibition in test [1] is 0.86%; in test [2], 0.94%; in test [3], 3.36%; in test [4], 2.06%; in test [5] it was 3.96%; in test [6], 1.79%. For the same molecule, the inhibition in test [7] turned out to be 5.92%; in test [8], 0.1%; in [9] it was 1.15%; in [10] it was 0.35%.

Consider `CCOc1ccc2c(-c3ccnc(Nc4cc(OC)cc(C(F)(F)F)c4)n3)cnn2n1`, for which the inhibition in [1] amounted to 3.56%; in test [2], 1.15%; in test [3], 6.68%; in test [4] it was 2.44%; in test [5], 9.18%; in [6] it was 2.68%. In addition, the inhibition in test [7] came to 7.59%; in test [8], 81.2%; in test [9], 96.3%; in test [10], 3.69%.

Turning to `Cc1cc(O)cc(C)c1/C=C/c1cncc(C(N)=O)c1`, the inhibition in [1] was 1.41%; in [2], 2.84%; in test [3], 3.26%; in test [4], 0.63%; in test [5] it was 1.61%; in [6] it was 3.58%. For the same molecule, the inhibition was 4.03% in test [7], -0.7% in [8], 2.41% in [9] and 1.21% in [10].

As for `CCS(=O)(=O)c1ccc(OC)c(Nc2ncc(-c3cccc(C(C)=O)c3)o2)c1`, the inhibition in test [1] turned out to be 1.82%; in [2] it was 2.53%; in [3], 3.06%; in [4], 1.03%; in test [5] it was 3.09%; in test [6], 4.78%. Moreover, the inhibition in [7] was determined as 5.56%; in test [8] it was 28.6%; in test [9] it was 82.8%; in test [10], 1.61%.
